# Data published in PubChem BioAssay (NCATS).
# Results filed as inconclusive are left out. A number with no mark means an inactive call. Calls of active or inactive are those of the source. The call rests on the fitted dose curve; in most records, active means well fitted inhibition curve with a large enough effect; inconclusive means small, poorly fitted or top-dose-only effect; inactive means flat fitted curve, though single readings scatter.
# Target: Dual specificity protein kinase CLK4 (Homo sapiens) (UniProt Q9HAZ1)
# Experiment: qHTS Assay for Inhibitors of CDC-like Kinase 4 (ADP-Glo Assay) (AID 1771); further: nearly all actives have a fitted effect of over 70% in size
# Settings: recombinant CLK4, ADP-Glo luminescence; series mostly up to 80 µM; activity change, negative = inhibition: at the top concentration
# Procedure: NIH Molecular Libraries Probe Production Centers Network [MLPCN] NIH Chemical Genomics Center [NCGC] MLPCN Grant: 1R03MH084827-01 Assay Submitter (PI): Tom Misteli NCGC Assay Overview: Clk4 (Invitrogen, cat# PV3839) was assayed using ATP and the RS repeat peptide (AnaSpec cat # 61722) as substrates. In the assay, the ADP levels were detected using Promega ADP-Glo technology wherein the remaining ATP from the kinase reaction is first depleted with an ATPase reagent followed by a reagent that contains and enzyme which converts the ADP produced to ATP as well as Ultra-Glo luciferase and D-luciferin which generates a bioluminescence signal from the ATP. The positive control for the assay was TG003 (Sigma-Aldrich, cat# 300801-52-9) which has been described as an inhibitor of Clk 4[1].
# NCGC Assay Protocol Summary: Two uL/well of substrate-buffer solution (100 uM RS peptide, 1 uM ATP, 1x ADP-Glo Buffer A, 2 mM MgCl2, 0.5 mM EGTA, 2.5 mM DTT, 0.01% Triton X-100, final concentrations) was dispensed into 1536-well plates (Greiner, solid white, medium binding assay plates) with the Aurora Discovery BioRAPTR Flying Reagent Dispenser (FRD; Beckton-Dickenson). Twenty-three nanoliter of compound and control solutions were transferred to the assay plate using a Kalypsys pin-tool followed by 0.5 uL/well Clk4-buffer solution (25 nM Clk4, 1x ADP-Glo Buffer A, 2 mM MgCl2, 0.5 mM EGTA, 2.5 mM DTT, 0.01% Triton X-100 final concentration) dispensing for a total kinase reaction volume of 2.5 uL/ well. After 1 hr of room-temperature incubation, 2.5 uL ADP-Glo reagent was added and incubated at room temperature for 45 min to stop the kinetic reaction and degrade residual ATP. The ADP product was then converted to ATP by adding 5 uL per well of ADP-Glo Reagent II to yield a total assay volume of 10 uL/ well. Luminescence was detected after 30 min room temperature incubation with the Perkin Elmer Viewlux.
# On the % scale 0 is the no-effect control and ±100 the full control effect; potency means the concentration at half of the fitted maximal effect.
# Chain of Dual specificity protein kinase CLK4 (Homo sapiens) (Q9HAZ1 whole entry, looked up): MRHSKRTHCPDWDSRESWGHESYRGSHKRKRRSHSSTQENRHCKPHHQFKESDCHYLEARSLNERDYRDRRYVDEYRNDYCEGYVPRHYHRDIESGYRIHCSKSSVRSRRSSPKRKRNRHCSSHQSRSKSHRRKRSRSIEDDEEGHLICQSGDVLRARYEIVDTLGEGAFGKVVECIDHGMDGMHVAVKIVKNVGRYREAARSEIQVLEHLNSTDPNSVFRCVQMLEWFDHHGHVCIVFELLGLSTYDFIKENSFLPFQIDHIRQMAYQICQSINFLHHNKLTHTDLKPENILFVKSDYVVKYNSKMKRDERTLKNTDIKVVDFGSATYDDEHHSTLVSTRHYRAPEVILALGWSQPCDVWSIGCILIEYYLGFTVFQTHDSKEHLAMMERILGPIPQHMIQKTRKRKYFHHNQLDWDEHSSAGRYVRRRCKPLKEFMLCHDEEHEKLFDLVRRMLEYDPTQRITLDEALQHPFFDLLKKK
SMILES,"activity change, negative = inhibition [%]",Potency
Cc1nc2cnc(Oc3ccccc3)nc2n(C2CC2)c1=O,7.94,–
CN1CCN(c2ncc3nc(-c4cccc(C#N)c4)c(=O)n(C[C@H]4CCCO4)c3n2)CC1,0.775,–
NC(=O)c1ccccc1-c1nc(-n2ccnc2)c2ccccc2n1,-11.6,–
COc1cccc(Nc2ncc3nc(-c4ccccc4)c(=O)n(C)c3n2)c1,-12.7,–
Cc1noc(C)c1-c1nc(N(C)Cc2ccco2)c2ccccc2n1,–,35.5 µM (active)
CN(C)Cc1ccccc1-c1cc(NCc2cccs2)ncn1,-1.9,–
CS(=O)(=O)Nc1cccc(-c2nccc(NCc3cccs3)n2)c1,–,35.5 µM (active)
c1cncc(-c2nccc(NCc3cccs3)n2)c1,–,10 µM (active)
N#CCCn1c(=O)c(-c2ccccc2)nc2cnc(Nc3ccccc3)nc21,4.28,–
CS(=O)(=O)Nc1cccc(-c2ccc3ncnc(N4CCOCC4)c3c2)c1,–,6.31 µM (active)
CN(C)c1ccc(-c2nc(NCCc3cnc[nH]3)c3ccccc3n2)cc1,–,22.4 µM (active)
Cn1c(=O)c(-c2ccc(F)cc2)nc2cnc(OCc3ccccc3)nc21,2.77,–
Cn1c(=O)c(-c2cc(F)cc(F)c2)nc2cncnc21,-28.9,–
COc1ccccc1CNc1ccnc(-c2ccccc2CN(C)C)n1,5.8,–
COc1ccc2[nH]cc(CCNc3ccnc(-c4c(C)noc4C)n3)c2c1,-26.3,–
CN1CCN(c2ncncc2-c2ccc(N(C)C)cc2)CC1,-24.1,–
Cc1nc2cnc(N3CCN(C)CC3)nc2n(C2CC2)c1=O,0.376,–
COc1cccc(-c2nccc(NCc3ccccc3OC)n2)c1,–,14.1 µM (active)
COc1cccc(-c2ccc3ncnc(NCCN4CCOCC4)c3c2)c1,–,1 µM (active)
Cc1cnc(CNc2ncncc2-c2ccoc2)cn1,-20.1,–

SMILES,"activity change, negative = inhibition [%]",Potency
CN1CCN(c2ncc3nc(-c4cccs4)c(=O)n(Cc4cccs4)c3n2)CC1,-21.3,–
Cc1nc2cnc(N(C)C)nc2n(CCc2ccccc2)c1=O,–,35.5 µM (active)
CN(Cc1ccco1)c1ccnc(-c2ccccc2C(F)(F)F)n1,7.33,–
Cc1nc2cnc(Nc3ccccc3)nc2n(C[C@H]2CCCO2)c1=O,–,22.4 µM (active)
CNc1ccnc(-c2ccccc2C)n1,-4.49,–
Cc1ccccc1-c1ccc2ncnc(N(C)Cc3ccco3)c2c1,–,14.1 µM (active)
COCCn1c(=O)c(-c2ccccc2)nc2cnc(N(C)C)nc21,-8.62,–
Cn1c(=O)c(-c2ccc(F)c(F)c2)nc2cncnc21,-11.6,–
N#CCCn1c(=O)c(-c2cc(F)cc(F)c2)nc2cnc(N3CCOCC3)nc21,-18.3,–
N#CCCn1c(=O)c(-c2ccc(Cl)cc2)nc2cnc(Nc3ccccc3)nc21,9.32,–
COc1ccccc1CCn1c(=O)c(-c2ccc(F)c(F)c2)nc2cncnc21,-0.283,–
CCNc1ncc2nc(-c3ccccc3)c(=O)n(Cc3cccc(OC)c3)c2n1,-2.94,–
COc1ccc(-c2nc3cnc(Nc4cccc(OC)c4)nc3n(Cc3cccs3)c2=O)cc1,0.0619,–
COc1ccc2[nH]cc(CCNc3ccnc(-c4cccnc4)n3)c2c1,–,14.1 µM (active)
CN(C)c1ncc2nc(-c3cccs3)c(=O)n(C)c2n1,0.0944,–
O=c1c(-c2ccccc2)nc2cnc(Oc3cccc(Cl)c3)nc2n1C[C@H]1CCCO1,-7.32,–
O=c1c(-c2cccc(Cl)c2)nc2cncnc2n1-c1ccccc1,-4.66,–
COc1ccc(Nc2ncc3nc(-c4cccs4)c(=O)n(Cc4cccc(OC)c4)c3n2)cc1,-9.96,–
CN1CCN(c2ncc3nc(-c4cc(F)cc(F)c4)c(=O)n(CCC#N)c3n2)CC1,-25.2,–
CCNc1ncc2nc(-c3ccc(F)cc3)c(=O)n(Cc3ccc(F)cc3)c2n1,-1.94,–
